This passage reports growth results from PubChem BioAssay (NCI).

This is part of a sample that, as a whole, favours compounds with a hit. Of some 83,000 tested, about 20% had one in any assay.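 Results are percent growth after 48 hours of single-concentration exposure. 100 means growth as in untreated cells, lower positive values show inhibition; negative values down to -100 show cell death.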 Values without a mark were called inactive. The source made the active and inactive calls. The calls were made as follows: active = growth percent below 10; inactive = the rest.

The assay concerns HL-60(TB) leukemia. The assay is described as follows: NCI-60 one-dose screen, 48 h (100 = growth as untreated, 0 = no growth, -100 = all killed). Particulars: 10 µM unless noted.
For the compound `C/C(=C(\c1ccc(OCCN2CCCCCC2)cc1)c1ccc(OC(=O)c2ccccc2)cc1)c1ccc(Cl)cc1`, the growth was 13.8%.

For `O=c1[nH]ccc2nc(N3CCC(O)CC3)nc(Nc3ccc(N4CCOCC4)cc3)c12`, the growth is 18.9%.

Turning to `O=C1NC(=O)C(c2ccc(Cl)cc2Cl)N1` (stereo not given), the growth is 107%.

`COc1cc(C(=O)c2cnc(-c3ccc4cc[nH]c4c3)[nH]2)cc(OC)c1OC`: the growth was -1.01% (active).

Consider `CCc1ccc(OCc2ccccc2C(=O)Nc2ccc3nc(C)cc(N)c3c2)cc1`, for which the growth was -75.9% (active).

Turning to `COc1cccc(OCC(O)CN2CCN(c3ccccc3)CC2)c1` (stereo not given), the growth was 78.7%.

As for `COc1cc2nc(N3CCCC3)nc(NCC3CCCCC3)c2cc1OC`, the growth was -57.2% (active).

For the compound `N#C/C(=C\c1ccc(-c2ccc(Cl)cc2)o1)c1ccc(Cl)cc1`, the growth is 96.1%.

Turning to `COc1cc2nc(Cl)nc(Nc3cccc(C(=O)/C=C/c4ccccc4)c3)c2cc1OC`, the growth is 70.1%.

For the compound `Cn1c2ccccc2c2nnc(N/N=C/c3ccccn3)nc21`, the growth is -46.1% (active).

On to `COc1ccc(/C=C\C(=O)/C=C/c2ccc(OC)cc2)cc1`, for which the growth is 50.2%.

On to `CCCNS(=O)(=O)c1ccc(Cl)cc1`, for which the growth was 105%.

For `N#CCCOc1ccccc1`, the growth is 88.7%.

Take `COc1ccc(/C=C/C(=O)NCCO)cc1`: the growth was 93.6%.

`O=[N+]([O-])c1ccccc1CN1CCCCC1`: the growth is 101%.

Regarding `Cc1ccc(OC2=C(C#N)C(=N)N3C(=NN2)Sc2c(C)ccc(C)c23)cc1`, the growth was 109%.

`O=Cc1ccc(Cl)c(Cl)c1`: the growth is 106%.

Turning to `CN(C)c1nc(N)c(N=O)c(N)n1`, the growth is 106%.

As to `O=c1[nH][nH]c(=O)c2cc([N+](=O)[O-])ccc12`, the growth is 96.2%.

As to `N#Cc1cnn(C(=O)c2nn(-c3ccc(Cl)cc3)cc2O)c1N`, the growth is -50.1% (active).

Regarding `CCOC(=O)c1ccc2c(c1)nc(/C=C/c1ccc(Cl)cc1)n2-c1cc(C(C)(C)C)[nH]n1`, the growth was 73.1%.

For `Cc1cc2nc(CC(=O)c3cccc([N+](=O)[O-])c3)c(=O)[nH]c2cc1C`, the growth was 93.5%.

Take `COc1cccc2cc(-c3cc4ccccc4[nH]3)/c(=N/C(=S)Nc3ccc(C)cc3)oc12`: the growth was 98.1%.

With `CC1=C2[C@@H](CC1)[C@]1(C)O[C@@](C3CCCCC3)(C[C@H]1OC(=O)CO)[C@H]2OC(=O)/C=C/c1ccccc1`, the growth was 82.5%.

As to `O=C(Nc1ccc(Nc2ncnc3sc4c(c23)CCOC4)cc1)Nc1ccc(Cl)c(C(F)(F)F)c1`, the growth is 98.9%.
